Data reported in PubChem BioAssay (Tox21).
Unmarked numbers belong to inactive results. Records with an inconclusive call do not appear. Where a call stands in place of a potency, no number is given. The source made the active and inactive calls. Unless noted, calls come from the whole dose curve; as a rule, active = well fitted curve in the direction sought with a large enough effect in the repeat runs; inconclusive = weak or mixed curves; inactive = no such curve, though single readings can be large; an effect the other way counts as inactive or inconclusive.

Key:
[1] = A CellTox Green Cytotoxicity Assay to monitor cytotoxicity in HepG2 cells - 0 hour (AID 1224882); note: nearly all actives have a fitted effect of over 35% in size
Procedure, shortened: (§1)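 Measurements at 0, 8, 16, 24, 32 and 40 h of treatment captured CellTox Green fluorescence in HepG2 cells that had been co-plated with reagent and preincubated 5 h at 37 C/5% CO2.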

[2] = A CellTox Green Cytotoxicity Assay to monitor cytotoxicity in HepG2 cells - 32 hour (AID 1224883); note: nearly all actives have a fitted effect of over 50% in size; note: potency is the fitted concentration of half-maximal effect
Procedure, shortened: as §1

[3] = A CellTox Green Cytotoxicity Assay to monitor cytotoxicity in HEK293 cells - 8 hour (AID 1224884); note: nearly all actives have a fitted effect of over 35% in size
Procedure, shortened: (§2)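 Tox21 screen in HEK293: membrane-impermeant cyanine dye fluoresces on binding dead-cell DNA; compound pinned 5 h post-seeding, plates held at 37 C, signal read repeatedly through 40 h.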

[4] = qHTS RealTime-Glo MT Cell Viability Assay in HepG2 cells - 16 hour (AID 1224885); note: nearly all actives have a fitted effect of over 50% in size
Procedure, shortened: (§3)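 Cell number in HepG2 cultures estimated from NanoLuc luminescence generated by metabolic reduction of a prosubstrate by living cells. The homogeneous, nonlytic format allowed repeated reads at 0, 8, 16, 24, 32 and 40 h of compound exposure.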

[5] = qHTS RealTime-Glo MT Cell Viability Assay in HEK293 cells - 8 hour (AID 1224887); note: top concentration of the series differs between compounds; nearly all actives have a fitted effect of over 50% in size
Procedure, shortened: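 HEK293 + NanoLuc + prosubstrate, 600 cells/well; 5 h, 37 C/5% CO2; compound 23 nL in DMSO by pintool; 37 C; luminescence read at 0, 8, 16, 24, 32 and 40 h time points.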

[6] = A CellTox Green Cytotoxicity Assay to monitor cytotoxicity in HEK293 cells - 16 hour (AID 1224888); note: nearly all actives have a fitted effect of over 35% in size
Procedure, shortened: as §2

[7] = qHTS RealTime-Glo MT Cell Viability Assay in HepG2 cells - 0 hour (AID 1224889); note: nearly all actives have a fitted effect of over 50% in size
Procedure, shortened: as §3

[8] = A CellTox Green Cytotoxicity Assay to monitor cytotoxicity in HepG2 cells - 8 hour (AID 1224890); note: nearly all actives have a fitted effect of over 45% in size
Procedure, shortened: as §1

[9] = qHTS assay to identify small molecule antagonists of the estrogen receptor alpha (ER-alpha) signaling pathway using the BG1 cell line in the presence of 0.1 nM 17-beta-estradiol - cell viability counter screen (AID 1259241); note: nearly all actives have a fitted effect of over 40% in size
Procedure, shortened: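 Viability in VM7Luc4E2 cells after 22 hr compound exposure under 0.1 nM 17beta-estradiol stimulation, by CellTiter-Fluor.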

[10] = qHTS assay to identify small molecule antagonists of the androgen receptor (AR) signaling pathway using the MDA cell line in the presence of 0.5 nM R1881 - cell viability counter screen (AID 1259242); note: nearly all actives have a fitted effect of over 45% in size
Procedure, shortened: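 Concentration-response screen of compounds for toxicity in MDA-kb2 reporter cells: 16 hr at 37C with 0.5 nM R1881, endpoint live-cell protease fluorescence measured in the reporter wells.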

[11] = target: Estrogen receptor (Homo sapiens) (UniProt P03372); experiment: qHTS assay to identify small molecule antagonists of the estrogen receptor alpha (ER-alpha) signaling pathway using the BG1 cell line in the presence of 0.1 nM 17-beta-estradiol (AID 1259244); note: nearly all actives have a fitted effect of over 50% in size
Estrogen receptor (Homo sapiens), sequence (P03372 whole entry, looked up): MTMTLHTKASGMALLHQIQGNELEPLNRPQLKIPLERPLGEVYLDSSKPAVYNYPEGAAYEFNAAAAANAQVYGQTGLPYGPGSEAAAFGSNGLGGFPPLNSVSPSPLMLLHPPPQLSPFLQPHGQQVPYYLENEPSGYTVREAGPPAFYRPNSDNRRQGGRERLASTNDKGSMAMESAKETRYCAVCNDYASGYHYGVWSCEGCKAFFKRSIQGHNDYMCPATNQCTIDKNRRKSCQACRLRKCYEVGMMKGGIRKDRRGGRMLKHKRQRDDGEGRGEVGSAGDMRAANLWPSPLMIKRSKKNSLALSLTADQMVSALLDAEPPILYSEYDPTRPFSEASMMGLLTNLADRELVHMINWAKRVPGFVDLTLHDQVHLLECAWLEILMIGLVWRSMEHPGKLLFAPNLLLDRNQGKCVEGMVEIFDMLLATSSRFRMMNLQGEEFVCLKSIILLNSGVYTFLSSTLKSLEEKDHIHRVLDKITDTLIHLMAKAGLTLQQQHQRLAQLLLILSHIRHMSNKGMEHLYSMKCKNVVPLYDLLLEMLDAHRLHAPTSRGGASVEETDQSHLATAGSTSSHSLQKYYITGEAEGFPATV
Procedure, shortened: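 Compounds were tested against 0.1 nM (final) 17beta-estradiol in VM7Luc4E2 cells, which express full-length ER-alpha and an ERE-luciferase reporter; luminescence was recorded following 22 h exposure.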

[12] = qHTS assay to identify small molecule HDAC inhibitors (AID 1259364);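 note: wild-type HCT-116 cells with endogenous class I/II HDAC activity; top concentration of the series differs between compounds; nearly all actives have a fitted effect of over 45% in size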
Procedure, shortened: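 Screening used wild-type human colon HCT-116 cells incubated overnight, dosed with compounds for 2 hours, and assayed with a homogeneous luminogenic HDAC I/II reagent for 30 minutes at room temperature.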

[13] = qHTS assay to identify small molecule HDAC inhibitors - cell viability counter screen (AID 1259365)
Procedure, shortened: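 Cytotoxicity was gauged in wild-type HCT-116 cells after a brief 2hr treatment with DMSO-dissolved compounds at 37C and 5% CO2, using CellTiter-Glo luminescence developed for 30min at room temperature.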

[14] = qHTS assay to identify small molecule agonists of the sonic hedgehog signaling (Shh) pathway - cell viability counter screen (AID 1259366); note: nearly all actives have a fitted effect of over 50% in size; note: potency is the fitted concentration of half-maximal effect
Procedure, shortened: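 Stable Gli1-Luc NIH/3T3 clone, 2,000 cells/well. Compound exposure 24hr at 37C. Read-out: CellTiter-Fluor fluorescence.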

[15] = qHTS assay to identify small molecule antagonists of the sonic hedgehog signaling (Shh) pathway - cell viability counter screen (AID 1259367); note: nearly all actives have a fitted effect of over 55% in size; note: potency is the fitted concentration of half-maximal effect
Procedure, shortened: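 Fluorescence read-out (CellTiter-Fluor, 1 hr at 37C) taken after 23 hr compound treatment of 3T3 Gli1-Luc cells stimulated with conditioned medium. Cells were seeded at 2,000 per well and pre-incubated 4 hr.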

[16] = target: Androgen receptor (Homo sapiens) (UniProt P10275); experiment: qHTS assay to identify small molecule antagonists of the androgen receptor (AR) signaling pathway using the MDA cell line in the presence of 0.5 nM R1881 (AID 1259243)
Androgen receptor (Homo sapiens), sequence (P10275 whole entry, looked up): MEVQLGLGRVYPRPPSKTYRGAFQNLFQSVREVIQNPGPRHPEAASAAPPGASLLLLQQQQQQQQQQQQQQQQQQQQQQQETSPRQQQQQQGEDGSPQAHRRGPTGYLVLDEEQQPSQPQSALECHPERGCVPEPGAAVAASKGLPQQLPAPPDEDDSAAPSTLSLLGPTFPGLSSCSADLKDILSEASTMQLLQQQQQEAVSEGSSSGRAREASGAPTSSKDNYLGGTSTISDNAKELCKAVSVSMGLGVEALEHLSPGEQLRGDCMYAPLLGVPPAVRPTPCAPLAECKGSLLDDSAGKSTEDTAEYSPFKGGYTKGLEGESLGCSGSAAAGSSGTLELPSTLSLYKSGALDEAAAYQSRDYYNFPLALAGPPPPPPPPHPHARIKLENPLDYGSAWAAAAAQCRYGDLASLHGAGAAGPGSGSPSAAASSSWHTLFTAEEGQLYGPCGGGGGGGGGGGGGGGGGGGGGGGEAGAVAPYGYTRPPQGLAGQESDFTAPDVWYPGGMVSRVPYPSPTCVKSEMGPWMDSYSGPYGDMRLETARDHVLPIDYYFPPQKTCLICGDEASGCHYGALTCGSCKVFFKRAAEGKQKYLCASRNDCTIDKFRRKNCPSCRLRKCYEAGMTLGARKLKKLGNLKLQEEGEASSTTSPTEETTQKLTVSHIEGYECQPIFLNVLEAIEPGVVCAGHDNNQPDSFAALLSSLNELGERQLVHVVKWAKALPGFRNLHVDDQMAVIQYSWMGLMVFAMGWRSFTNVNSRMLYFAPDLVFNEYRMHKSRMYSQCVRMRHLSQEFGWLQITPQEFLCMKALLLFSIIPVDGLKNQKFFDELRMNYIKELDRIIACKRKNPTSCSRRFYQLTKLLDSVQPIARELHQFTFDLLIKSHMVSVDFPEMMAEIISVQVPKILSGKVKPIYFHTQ
Procedure, shortened: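 With R1881 held at 0.5 nM (final), compound effects on MMTV-luciferase expression in MDA-kb2 cells were scored by luminescence after a 16 hr, 37C incubation.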

[17] = qHTS assay to identify small molecule phospholipidosis (PLD) inducers (AID 1259344; active = well fitted curve in the direction sought with a large enough effect; an effect the other way counts as inactive or inconclusive)
Procedure, shortened: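 Read-out is LipidTOX Red fluorescence (ex 595/em 615) imaged in HepG2 cells after 24 h compound exposure at 37 C, with Hoechst nuclear counterstain (ex 352/em 461) allowing per-cell normalisation.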

[18] = A CellTox Green Cytotoxicity Assay to monitor cytotoxicity in HEK293 cells - 32 hour (AID 1224881); note: nearly all actives have a fitted effect of over 40% in size
Procedure, shortened: as §2

[19] = qHTS RealTime-Glo MT Cell Viability Assay in HEK293 cells - 24 hour (AID 1224886); note: nearly all actives have a fitted effect of over 50% in size; note: potency is the fitted concentration of half-maximal effect
Procedure, shortened: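 Homogeneous bioluminescent viability format in HEK293 cells (600 cells/well). Following 5 h at 37 C/5% CO2, 23 nL compound was pintooled; the signal was measured repeatedly during 40 h incubation.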

Row | SMILES | Potency [1] | Potency [2] | Potency [3] | Potency [4] | Potency [5] | Potency [6] | Potency [7] | Potency [8] | Potency [9] | Potency [10] | Potency [11] | Potency [12] | Potency [13] | Potency [14] | Potency [15] | Potency [16] | outcome [17] | Potency [18] | Potency [19]
1 | CC1=CC(O)CC(C)(C)C1 (stereo unspecified) | inactive | inactive | inactive | inactive | inactive | inactive | inactive | inactive | inactive | inactive | inactive | inactive | inactive | inactive | inactive |  |  |  | 
2 | CCCCC1C(=O)N(c2ccccc2)N(c2ccc(O)cc2)C1=O (stereo unspecified) | inactive | 10.7 µM (active) | inactive |  |  | inactive | inactive | inactive | inactive | inactive |  |  |  | 13.3 µM (active) | 16.8 µM (active) | 26.6 µM (active) | inactive |  | 
3 | CNCCCC1c2ccccc2C=Cc2ccccc21 | inactive | 23.9 µM (active) | inactive |  | inactive | inactive |  | inactive | inactive |  | inactive | inactive | inactive |  |  |  |  |  | 
4 | CC(=O)[C@H]1CC[C@H]2[C@@H]3C=CC4=CC(=O)CC[C@@]4(C)[C@@H]3CC[C@]12C |  | inactive | inactive |  | inactive |  | inactive | inactive | inactive | inactive |  | inactive | inactive | inactive | inactive |  | inactive | inactive | 
5 | O=C(c1ccc(O)cc1)c1ccc(Cl)cc1 | inactive | inactive | inactive | inactive |  |  | inactive |  | inactive | inactive |  |  | inactive |  | inactive |  |  |  | 22.3 µM (active)
6 | CN(C)CCOC1=Cc2ccccc2Sc2ccc(Cl)cc21 | inactive | 23.9 µM (active) |  |  | inactive | inactive |  | inactive | inactive | inactive |  |  | inactive |  | inactive |  | inactive |  | inactive
7 | CC1CC(=O)NN=C1c1ccc(NCC(C)(C)NCC(O)COc2cc(Cl)ccc2C#N)cc1 (stereo unspecified) | inactive | inactive |  | inactive | inactive |  | inactive | inactive | inactive | inactive | inactive | inactive | inactive | inactive | inactive |  |  | inactive | 
8 | COC(OC)(C(=O)c1ccccc1)c1ccccc1 | inactive | inactive | inactive | inactive | inactive | inactive | inactive | inactive | inactive | inactive | inactive | inactive | inactive | inactive | inactive |  |  |  | inactive
